Measurements from PubChem BioAssay (NCI).
Values joined by “and” are separate entries in the source; they are usually repeats but may differ in a detail not shown here. Identical values can stand only once. About 83,000 compounds went through this panel and 20% of them were active in at least one assay; those are over-represented in the sample as a whole.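 Method: cells in 96-well plates; compound added at one concentration; 48 h incubation; percent growth measured; values under 10 scored active.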 Active and inactive are the calls of the source.

The compounds below were run on MDA-MB-468 breast (assay: NCI-60 one-dose screen, 48 h (100 = growth as untreated, 0 = no growth, -100 = all killed)). Settings: 10 µM unless noted.
In the case of CC[C@H]1OC(=O)[C@H](C)[C@@H](O[C@H]2C[C@@](C)(OC)[C@@H](O)[C@H](C)O2)[C@H](C)[C@@H](O[C@@H]2O[C@H](C)C[C@H](N(C)C)[C@H]2O)[C@](C)(O)C[C@H](C)CN(C)[C@H](C)[C@@H](O)[C@]1(C)O, the growth is reported as 86.7% (inactive).
For CCCCCCN1C=C/C(=C\C(=O)n2ccc3ccccc32)c2ccccc21, the growth was -12% (active).
For CN1C(=O)N(C)C2(c3ccccc3)OC(=S)NC12c1ccccc1 (configuration not stated), the growth was 112% (inactive).
In the case of CC[C@]12C=CCN3CC[C@@]4(c5ccc(OC)cc5N(C)[C@H]4[C@@](O)(C(=O)OC)[C@@H]1OC(=O)CCC(=O)N[C@H](Cc1c[nH]c4ccccc14)C(=O)OC)[C@@H]32, the growth is reported as -42.6% [100 µM] (active).
For O=C(CSc1nc2c(n1Nc1ccccc1)-c1ccccc1SC2)Nc1nc(-c2ccc(Cl)cc2)cs1, the growth was 59.1% (inactive).
For CC(Nc1ncnc2ccc(-c3cnc(N)nc3)cc12)c1ccccc1 (configuration not stated), the growth was -28.6% (active).
COC(=O)c1ccc2oc(NC(=O)c3ccc(Nc4ccc([N+](=O)[O-])cc4C)c([N+](=O)[O-])c3)nc2c1 was tested, and the growth was 102% (inactive).
CCOC(=O)c1ccc2c(c1)[n+](=O)c(C(=O)C1CCCS1)c(C(F)(F)F)n2[O-] (configuration not stated) was tested, and the growth was -80.5% (active).
With O=C1NC(=S)NC(=O)C1=Cc1cccc(C=C2C(=O)NC(=S)NC2=O)c1 the growth was 103% (inactive).
COC1=C(C)C(=O)c2c(c(CCCl)c3n2CCC3OC(C)=O)C1=O (configuration not stated) was tested, and the growth was 85.5% (inactive).
In the case of Oc1cccnc1CN1CCOCC1, the growth is reported as 97.2% (inactive) and 102% (inactive).
With Cc1occc1-c1n[nH]c(=S)n1N1C(=O)CSC1=S the growth was 103% (inactive).
In the case of OC(c1cccc(-n2ccc(C(F)(F)F)n2)c1)c1cnccc1NC1CCCCCC1 (configuration not stated), the growth is reported as -59.4% (active).
With COc1ccc(-c2nc(SCCC(C)C)nc(N/N=C\c3ccccc3O)c2C#N)cc1 the growth was 88.6% (inactive).
In the case of O=c1c2ccccc2c(Br)c(Br)c2ccccc12, the growth is reported as 8.15% (active).
In the case of CSc1nc2c(c(=O)n1C)C1(C(=O)N(Cc3ccccc3)c3ccccc31)c1c(nc(SC)n(C)c1=O)N2, the growth is reported as 86% (inactive).
COC(=O)c1c[n+]([O-])ccc1OC was tested, and the growth was 106% (inactive).
In the case of COc1ccc(-c2cc(-c3ccc(Cl)cc3)nc3nc(N)nn23)cc1, the growth is reported as 78.5% (inactive).
With COC(=O)/C=C1\SC(=Nc2cccc(Cl)c2)N(CCc2c[nH]c3ccccc23)C1=O the growth was 54.4% (inactive).
In the case of COC(=O)CC(=O)C(=O)OC, the growth is reported as 95.3% (inactive).
In the case of COc1ccc(-c2cc(-c3cccc4ccccc34)n3c(n2)nc2ccccc23)cc1OC, the growth is reported as 63.2% (inactive).
For Cc1nc(Cl)cc(N(c2cc(Cl)nc(C)n2)c2ncc(C(=O)Nc3c(C)cccc3Cl)s2)n1, the growth was 42.1% (inactive).
Clc1ccc(/C=C/c2nc(N3CCOCC3)c3nc(Cl)c(Cl)cc3n2)cc1 was tested, and the growth was 102% (inactive).
In the case of N#C/C(=C\c1ccc([N+](=O)[O-])s1)c1nc2cc(Cl)ccc2s1, the growth is reported as 93.7% (inactive).
In the case of CN1c2ccccc2Sc2cc(/C=N/Nc3ccnc4cc(Cl)ccc34)ccc21, the growth is reported as 52.7% (inactive).
With Cc1nn(-c2ccccc2)c2ncnc(N/N=C/c3ccccc3)c12 the growth was 84.3% (inactive).
CCNC(=O)Oc1ccc(/C(=C(/C)c2ccc(Cl)cc2)c2ccc(OCCN3CCCCCC3)cc2)cc1 was tested, and the growth was 4.44% (active).
CCOC(=O)CC(C)=N was tested, and the growth was 92.8% (inactive).
COc1cccc(-c2nc(-c3ccc(NC(=O)C(C)C)cc3)[nH]c2-c2ccnc(Br)c2)c1 was tested, and the growth was 26.4% (inactive).
For O=C1C=CC(=CC=C2C=CN(CCCCCCCCCCCO)C=C2)C=C1, the growth was -37.4% (active).
In the case of O=C1N[C@H]2[C@H](CS[C@H]2CCCCC(=O)N(CCP(c2ccccc2)c2ccccc2)CCP(c2ccccc2)c2ccccc2)N1, the growth is reported as 33.8% (inactive).
With O=C1/C(=N/O)CCc2ccccc21 the growth was 109% (inactive).
In the case of O=C(/C(=C/c1ccc([N+](=O)[O-])cc1)SCc1ccc(Cl)cc1)c1ccc(F)cc1, the growth is reported as 77.2% (inactive).
In the case of O=S(=O)(NCCNc1cc(-c2c(-c3cccc(O)c3)nc3sccn23)ccn1)c1ccc(C(F)(F)F)cc1, the growth is reported as 30.7% (inactive).
CC1=CC(=O)CC(C)(C)[C@@]1(O)/C=C/[C@@H](C)O was tested, and the growth was 72.9% (inactive).
With NC(=O)c1ccc2nc3c(n2c1)C(=O)C(=O)c1ccccc1-3 the growth was -57.7% (active).
In the case of CCOc1cccc2c(NC(C)CCCN(CC)CC)c(C)cnc12 (configuration not stated), the growth is reported as 92.9% (inactive).
